According to PubChem BioAssay (NCATS):
Records with an inconclusive call do not appear. The source made the active and inactive calls. Unless noted, calls come from the whole dose curve; as a rule, active = well fitted curve in the direction sought with a large enough effect; inconclusive = small, poorly fitted or top-dose-only effect, or another doubt; inactive = no such curve, though single readings can be large; an effect the other way counts as inactive or inconclusive.

Legend:
[1] = target: Aldehyde dehydrogenase, mitochondrial (Homo sapiens) (UniProt P05091); experiment: qHTS for Inhibitors of the Aldehyde Dehydrogenase Family (ALDH2) Confirmatory screens (AID 2061303; active = well fitted inhibition curve with a large enough effect; title and protocol of this record describe different tests; note: nearly all actives have a fitted effect of over 45% in size; note: potency is the fitted concentration of half-maximal effect; for activity change, negative = inhibition: % is set by controls: 0 for no effect and ±100 for the full control effect)
[2] = qHTS for Inhibitors of the Aldehyde Dehydrogenase Family (ALDH1A2, ALDH1A3, ALDH2, ALDH3A1) (AID 2061307); note: nearly all actives have a fitted effect of over 50% in size; for Potency: test system not described further here; potency is the fitted concentration of half-maximal effect; for activity change, negative = inhibition: % is set by controls: 0 for no effect and ±100 for the full control effect
[3] = target: Aldehyde dehydrogenase, mitochondrial (Homo sapiens) (UniProt P05091); experiment: qHTS for Inhibitors of the Aldehyde Dehydrogenase Family (ALDH2) Primary screen (AID 2061308); note: nearly all actives have a fitted effect of over 55% in size; note: potency is the fitted concentration of half-maximal effect;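 for activity change, negative = inhibition: plate controls were vehicle for no effect and reference inhibitor for full effect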
[4] = target: Retinaldehyde dehydrogenase 3 (Homo sapiens) (UniProt P47895); experiment: qHTS for Inhibitors of the Aldehyde Dehydrogenase Family (ALDH1A3) Confirmatory screens (AID 2061311); note: nearly all actives have a fitted effect of over 60% in size; note: potency is the fitted concentration of half-maximal effect; for activity change, negative = inhibition: % is set by controls: 0 for no effect and ±100 for the full control effect
[5] = target: Retinal dehydrogenase 2 (Homo sapiens) (UniProt O94788); experiment: qHTS for Inhibitors of the Aldehyde Dehydrogenase Family (ALDH1A2) Confirmation screens (AID 2061314); note: nearly all actives have a fitted effect of over 65% in size; note: potency is the fitted concentration of half-maximal effect
[6] = target: Retinaldehyde dehydrogenase 3 (Homo sapiens) (UniProt P47895); experiment: qHTS for Inhibitors of the Aldehyde Dehydrogenase Family (ALDH1A3) Primary screen (AID 2061315);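 note: plate controls were DMSO vehicle for no effect and reference inhibitor for full effect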
[7] = target: Aldehyde dehydrogenase 1A1 (Homo sapiens) (UniProt P00352); experiment: qHTS for Inhibitors of the Aldehyde Dehydrogenase Family (ALDH1A1) Confirmatory screens (AID 2061316); note: nearly all actives have a fitted effect of over 65% in size; note: potency is the fitted concentration of half-maximal effect; for activity change, negative = inhibition: % is set by controls: 0 for no effect and ±100 for the full control effect

CCCCN(CCCNC(=S)NCCCc1cnc[nH]1)c1ccc(Br)cn1
active: Potency [1] 22.4 µM | Potency [2] 12.6 µM | Potency [4] 14.1 µM | Potency [5] 8.96 µM
inactive: Potency [3] | Potency [6] | Potency [7]

O=C(CSc1nnc(-c2cccc(S(=O)(=O)N3CCCC3)c2)n1-c1ccccc1)Nc1ccc(F)cc1
inactive: Potency [1] | Potency [2] | Potency [3] | Potency [4] | Potency [5] | Potency [6] | Potency [7]

COC(=O)c1ccc2c(c1)S(=O)(=O)N=C2Sc1cc(C)ccc1C
inactive: Potency [1] | Potency [2] | Potency [3] | Potency [4] | Potency [6] | Potency [7]
active: Potency [5] 14.2 µM

O=C(O)c1ccc(S(=O)(=O)N[C@H](Cc2ccccc2)C(=O)O)cc1
inactive: Potency [1] | Potency [2] | Potency [3] | Potency [4] | Potency [5] | Potency [6] | Potency [7]

CC(=O)SCC(CC(=O)c1ccc(C)cc1)C(=O)O (centres undefined)
inactive: Potency [1] | Potency [2] | Potency [3] | Potency [4] | Potency [5] | Potency [6] | Potency [7]

CC(=O)N(C(C)=O)n1c(C)nc2sc3c(c2c1=O)CCNC3
inactive: Potency [1] | Potency [2] | Potency [3] | Potency [4] | Potency [5] | Potency [6] | Potency [7]

Cc1nc(C)c(-c2ccc3ncnc(NCc4ncc[nH]4)c3c2)s1
inactive: Potency [1] | Potency [2] | Potency [3] | Potency [4] | Potency [5] | Potency [6] | Potency [7]

COc1ccc(C[C@H](N)C(=O)N[C@H]2[C@@H](O)[C@H](n3cnc4c(N(C)C)ncnc43)O[C@@H]2CO)cc1
inactive: Potency [1] | Potency [2] | Potency [3] | Potency [4] | Potency [5] | Potency [6] | Potency [7]

N#Cc1c(-c2csc(-c3no[n+]([O-])c3C#N)c2)no[n+]1[O-]
inactive: Potency [3] | Potency [6]
active: Potency [1] 14.1 µM | Potency [2] 6.34 µM | Potency [4] 12.7 µM | Potency [5] 2.25 µM | Potency [7] 11.3 µM

Cc1cc(N2C(=O)c3ccccc3C2=O)n[nH]1
inactive: Potency [1] | Potency [2] | Potency [3] | Potency [4] | Potency [5] | Potency [6] | Potency [7]

C=CCNc1oc(-c2cccs2)nc1C#N
inactive: Potency [1] | Potency [2] | Potency [3] | Potency [4] | Potency [5] | Potency [6] | Potency [7]

NC(=O)c1ccc(C[C@H](C(=O)O)N2C(=O)c3ccc(C(=O)O)cc3C2=O)cc1
inactive: Potency [1] | Potency [2] | Potency [3] | Potency [4] | Potency [5] | Potency [6] | Potency [7]

Cc1ccc(S(=O)(=O)NC(N)=NCCC[C@@H](NC(=O)CNC(=O)c2ccccc2)C(=O)Nc2cc(C(F)(F)F)ccc2Cl)cc1
inactive: Potency [1] | Potency [2] | Potency [3] | Potency [4] | Potency [5] | Potency [6] | Potency [7]

O=C(O)c1ccc2c(c1)C(=O)N([C@H](Cc1ccc(F)cc1)C(=O)O)C2=O
inactive: Potency [1] | Potency [2] | Potency [3] | Potency [4] | Potency [5] | Potency [6] | Potency [7]

O=C1[C@@H]2[C@H]3CC[C@H](C3)[C@@H]2C(=O)N1CCCCN1CCN(c2ncccn2)CC1
inactive: Potency [1] | Potency [2] | Potency [3] | activity change, negative = inhibition [4] -14.2% [at 0.022 µM] | Potency [5] | Potency [6]
active: Potency [7] 2.52 µM

CCc1nn2c(=O)cc(-c3ccncc3)nc2s1
active: Potency [5] 25.2 µM
inactive: Potency [1] | Potency [2] | Potency [3] | Potency [4] | Potency [6] | Potency [7]

COc1ccc(C2=Nn3c(nnc3-c3cc(OC)cc(OC)c3)SC2)cc1
inactive: Potency [1] | Potency [2] | Potency [3] | Potency [4] | Potency [5] | Potency [6] | Potency [7]

Cc1nnc(-c2ccccc2C(C)C)nc1NCc1ccc(-c2cccnc2)cc1
inactive: Potency [1] | Potency [2] | Potency [3] | Potency [5] | Potency [6] | Potency [7]
active: Potency [4] 12.7 µM

COc1ccc(-c2csc(N3CCC(C(N)=O)CC3)n2)cc1
inactive: Potency [1] | Potency [2] | Potency [3] | Potency [4] | Potency [5] | Potency [6] | Potency [7]

N#Cc1ccccc1OC1=NS(=O)(=O)c2ccccc21
inactive: Potency [1] | Potency [2] | Potency [3] | Potency [4] | Potency [5] | Potency [6] | Potency [7]

N#CSc1cc(SC#N)c(N)nc1N
active: Potency [1] 14.1 µM | Potency [2] 5.62 µM | Potency [3] 3.55 µM | Potency [4] 10.1 µM | Potency [5] 1.79 µM | Potency [7] 0.896 µM
inactive: Potency [6]

CCC(=O)C1CCCN(C(=O)CC(c2ccc3c(c2)OCO3)c2c(O)cc(OC)cc2OC)C1 (centres undefined)
inactive: Potency [1] | Potency [2] | Potency [3] | Potency [4] | Potency [5] | Potency [6] | Potency [7]

CCOc1ccccc1-c1nnc2n1N=C(c1ccc(OC)cc1)CS2
active: Potency [2] 7.94 µM | Potency [7] 17.9 µM
inactive: Potency [1] | Potency [3] | Potency [4] | Potency [5] | Potency [6]

Cc1ccc(OCCn2c(CCNC(=O)c3cccc(Cl)c3)nc3ccccc32)cc1
inactive: Potency [1] | Potency [2] | Potency [3] | Potency [4] | Potency [5] | Potency [6]

CC(C)c1ccccc1-c1ncc(F)c(NC(C)(C)c2ccc(-c3cccnc3)cc2)n1
inactive: Potency [1] | Potency [2] | Potency [3] | Potency [4] | Potency [5] | Potency [6] | Potency [7]

CC(C)(C)c1ccc(SC2=NS(=O)(=O)c3ccccc32)cc1
inactive: Potency [1] | Potency [2] | Potency [3] | Potency [4] | Potency [6] | Potency [7]
active: Potency [5] 12.7 µM

C[C@@](Cc1ccccc1)(C(=O)O)N1C(=O)c2ccc(C(=O)O)cc2C1=O
inactive: Potency [1] | Potency [2] | Potency [3] | Potency [4] | Potency [5] | Potency [6] | Potency [7]

Cc1ccc(-c2cc(C(=O)N3CCCCC3)c3ccccc3n2)cc1C
inactive: Potency [1] | Potency [2] | Potency [3] | Potency [4] | Potency [5] | Potency [6] | Potency [7]

Cc1nnc(-c2cnn(C)c2N)n1CCCn1ccnc1
inactive: Potency [1] | Potency [2] | Potency [3] | Potency [4] | Potency [5] | Potency [6] | Potency [7]

Cc1cccc(OC2=NS(=O)(=O)c3ccccc32)c1
inactive: Potency [1] | Potency [2] | Potency [3] | Potency [4] | Potency [5] | Potency [6] | Potency [7]

N[C@@H](CCC(=O)O)C(=O)Nc1ccc(Cl)cc1C(=O)c1ccc[nH]1
inactive: Potency [1] | Potency [2] | Potency [3] | Potency [4] | Potency [5] | Potency [6] | Potency [7]

Nc1nnc(-c2ccc3ccccc3c2)o1
inactive: Potency [1] | Potency [2] | Potency [3] | Potency [4] | Potency [5] | Potency [6] | Potency [7]

O=S1(=O)N=C(Oc2ccccc2)c2ccccc21
inactive: Potency [1] | Potency [2] | Potency [3] | activity change, negative = inhibition [4] -14.1% [at 0.022 µM] | Potency [5] | Potency [6] | Potency [7]

CCc1nnc(-c2cnn(C)c2N)n1CCCn1ccnc1
inactive: Potency [1] | Potency [2] | Potency [3] | Potency [4] | Potency [5] | Potency [6] | Potency [7]

O=C1c2ccccc2NC(c2ccc(-c3cccc([N+](=O)[O-])c3)o2)N1O (centres undefined)
active: Potency [1] 4.49 µM | Potency [2] 2.25 µM | Potency [3] 10 µM | Potency [4] 4.49 µM | Potency [5] 2.52 µM | Potency [7] 3.18 µM
inactive: Potency [6]

COc1cccc(C2c3c(ncn(CCCN4CCOCC4)c3=N)Oc3ccc4ccccc4c32)c1 (centres undefined)
inactive: Potency [1] | Potency [2] | Potency [3] | Potency [4] | Potency [5] | Potency [6] | Potency [7]

N#Cc1nc(NCCO)nc(Nc2ccccc2)n1
inactive: Potency [1] | Potency [2] | Potency [3] | Potency [4] | Potency [5] | Potency [6] | Potency [7]

CC(C)(C)c1ccc(C[C@H](C(=O)O)N2C(=O)c3ccc(C(=O)O)cc3C2=O)cc1
inactive: Potency [1] | Potency [2] | Potency [3] | Potency [4] | Potency [5] | Potency [6] | Potency [7]

COc1cc(F)cc(F)c1[S+](=O)([O-])N1CCN([S+](=O)([O-])c2ccc3c(c2)OCCO3)CC1
inactive: Potency [1] | Potency [2] | Potency [3] | Potency [4] | Potency [5] | Potency [6] | Potency [7]

O=C(NC1CCCc2c1cnn2-c1ccc(F)cc1F)c1ccccn1 (centres undefined)
inactive: Potency [1] | Potency [2] | Potency [3] | Potency [4] | Potency [5] | Potency [6] | Potency [7]

COc1ccc(C[C@@H](NS(=O)(=O)c2ccc(C(=O)O)cc2)C(=O)O)cc1
inactive: Potency [1] | Potency [2] | Potency [3] | Potency [4] | Potency [5] | Potency [6] | Potency [7]

N#Cc1ccc(-c2ccc(CNc3ccc(N4CCCCC4)cc3)o2)cc1
active: Potency [1] 0.0712 µM | Potency [2] 0.712 µM | Potency [4] 11.3 µM | Potency [5] 2.25 µM | Potency [7] 8.96 µM
inactive: Potency [3]

COc1ccc(N2Cc3cccc(C(=O)O)c3C2=O)c(OC)c1
inactive: Potency [1] | Potency [2] | Potency [3] | Potency [4] | Potency [5] | Potency [6] | Potency [7]

OCc1cccc(-c2noc(-c3ccccc3F)n2)c1
active: Potency [2] 10.7 µM | Potency [4] 5.65 µM
inactive: Potency [1] | Potency [3] | Potency [5] | Potency [7]

CCOC(=O)c1cccc(-n2cnc(/C=C3\NC(=O)N(CC(=O)O)C3=O)c2)c1
inactive: Potency [1] | Potency [2] | Potency [3] | Potency [4] | Potency [5] | Potency [6] | Potency [7]

COc1ccc(C2=Nn3c(nnc3-c3cc(OC)ccc3OC)SC2)c(OC)c1
inactive: Potency [1] | Potency [3] | Potency [4] | Potency [5] | Potency [6]
active: Potency [2] 17.9 µM | Potency [7] 6.34 µM

Cc1ccc2nc3sc(C(=O)NCc4ccco4)cc3cc2c1
active: Potency [1] 12.7 µM | Potency [2] 11.3 µM | Potency [4] 10.1 µM | Potency [5] 7.12 µM | Potency [7] 7.12 µM
inactive: Potency [3] | Potency [6]

Cc1ccc(C[C@@H](NS(=O)(=O)c2ccc(C(=O)O)cc2)C(=O)O)cc1
inactive: Potency [1] | Potency [2] | Potency [3] | Potency [4] | Potency [5] | Potency [6] | Potency [7]

Cc1noc(C)c1-c1csc(N2CCC(C(N)=O)CC2)n1
inactive: Potency [1] | Potency [2] | Potency [3] | Potency [4] | Potency [5] | Potency [6] | Potency [7]

CC(=O)Nc1ccc(S(=O)(=O)N2CCN(S(=O)(=O)c3ccc4c(c3)OCCO4)CC2)cc1
inactive: Potency [1] | Potency [2] | Potency [3] | Potency [4] | Potency [5] | Potency [6] | Potency [7]

Cc1cccc2c(C(=O)O)cc(Cl)nc12
inactive: Potency [1] | Potency [2] | Potency [3] | Potency [4] | Potency [5] | Potency [6] | Potency [7]
